# Measured values published in PubChem BioAssay AID1578 (Sanford-Burnham Center for Chemical Genomics, 2009).
# The whole screen tested about 290,000 compounds, of which about 3,000 (1%) were called active. The list comes from a sample in which actives are over-represented; it also holds similar structures and randomly drawn compounds. Unmarked numbers belong to inactive results. Cut-off read from the data, not from the text of the source: active = inhibition mostly above about 36% (no sharp cut-off); inactive = mostly below about 34%.
# Assay: NOD1 signaling inhibitors, primary screen, cell-based, luminescence, uHTS (AID 1578);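 note: HEK-293T reporter cells stimulated with the NOD1 agonist gamma-tri-DAP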
# Details: NOD1-driven NF-kB luciferase reporter cells, at 4 µM, active compounds read high
row,Compound,inhibition
1,CCCOC(=O)c1ccc(Cl)c(NC(=O)c2ccc(-c3ccccc3)cc2)c1,3.5%
2,Cc1ccc(NC(=O)c2cc3c(s2)CCCC3)cc1,-69.9%
3,CC(C)OC(=O)CC(=O)CSc1nc2c(cc1C#N)CCCCC2,-26.3%
4,O=C(CCn1c2c(c3ccccc31)CCCC2)NNC(=O)c1ccc([N+](=O)[O-])cc1,-4.7%
5,c1ccc(Nc2ccnc(Nc3ccccc3)n2)cc1,8.8%
6,CCOC(=O)c1c(C)[nH]c(C)c1S(=O)(=O)N(C)CC(=O)NCc1cccc(Br)c1,-19.6%
7,O=C(CCl)Nc1ccc(-c2ccccc2)cc1,78.6% (active)
8,Cc1cccc(-c2nc3c(c(SCC(N)=O)n2)CCCC3)c1,-10.2%
9,O=C(Nc1ccc(Br)cc1)c1cccc(S(=O)(=O)Nc2cnc3ccccc3c2)c1,48.2%
10,CCOc1ccc(NC(=O)CCNS(=O)(=O)c2ccc3c(c2)oc(=O)n3C)cc1,-14.8%
11,CC(C)(Cc1ccc(O)cc1)NC(=O)c1ccccc1,43.7%
12,CCc1ccc(NC(=O)C2CCN(S(=O)(=O)c3ccc4c(c3)NC(=O)C(C)S4)CC2)cc1 (stereo not drawn),30.4%
13,COc1ccc(C(=O)/C=C/c2cccc(OCc3ccccc3)c2)cc1CSCC(=O)O,11.8%
14,CCCC(=O)Nc1nc2nc(C)cc(=O)n2[nH]1,-2.3%
15,O=C(NCCc1ccccc1)c1ccc2nccnc2c1,66.7% (active)
16,COc1ccc(CCC(=O)O)cc1OC,-2.3%
17,O=C(C1=NNCC1c1ccccc1)C1CO1 (stereo not drawn),-5.4%
18,Fc1ccccc1CNc1ncnc2sccc12,25.2%
19,COc1cc2[nH]c(=S)nc(NCc3ccc(Cl)cc3)c2cc1OC,-8.3%
20,O=S(=O)(Nc1ccc2c(c1)CCC2)c1cccs1,11.6%
21,Cc1ccc(C(=O)N2CCN=C2SCc2ccc([N+](=O)[O-])cc2)cc1,35.5%

row,Compound,inhibition
1,COCCn1c(C)cc(C(=O)CSc2nc(C)c(C)c(C)n2)c1C,-5.4%
2,NC(=O)CSc1nc(-c2ccccc2)nc2ccccc12,-12.4%
3,COc1cc(NC(=O)c2cnn3c(C(F)F)cc(C4CC4)nc23)c(OC)cc1Cl,-21.7%
4,Cc1ccc(NC(=S)NNC(=O)c2ccc(N3CCOCC3)c([N+](=O)[O-])c2)cc1C,-2.1%
5,O=C(Oc1ccc2c(-c3ccccc3)cc(=O)oc2c1)C1CCCCC1,13.8%
6,COc1ccc(N=N/C(=C\O)C(=O)c2cccs2)cc1,41.3% (active)
7,N=c1ccn(Cc2ccc(Cl)c(Cl)c2)cc1,79.2% (active)
8,CCOC(=O)c1cnn(-c2ccccc2)c1-n1cccc1C(=O)C(=O)N(CC)CC,42.8% (active)
9,CN(Cc1nc2ccccc2[nH]1)Cc1nc(CC2CC2)no1,-48.9%
10,C=CCNC(=O)c1ccccc1NC(=O)COc1ccccc1,27.8%
11,C[C@]12CC(O)C3C(CCC4=CC(=O)CC[C@@]43C)C1CCC2c1csc(-c2ccccc2)n1 (stereo partly drawn),15.3%
12,NS(=O)(=O)c1ccc(CNC(=O)c2cccnc2Cl)cc1,-10.3%
13,CC(C)(C)c1ccc(-c2noc(-c3ccno3)n2)cc1,-6.3%
14,Cc1ccc(OCC(=O)NNC(=O)CSc2ncc(C#N)c(N)n2)cc1,-22.7%
15,CCOc1ccc(CCNC(=O)c2cc3sccc3n2C)cc1OCC,26.3%
16,Cc1nn(C)cc1/C=C/C(=O)c1ccccc1,-44.5%
17,COC(=O)N/N=C/c1ccc([N+](=O)[O-])s1,-14.7%
18,O=C1C=C(c2ccccc2)C[C@H](c2cccs2)[C@H]1n1cnc([N+](=O)[O-])c1,-24.8%
19,COc1cccc(=O)c2c(C)n(-c3ccc(C(=O)O)cc3)c(C)c12,58.9% (active)
20,Cc1c(NC(=O)CC(=O)Nc2c(C)n(C)n(-c3ccccc3)c2=O)c(=O)n(-c2ccccc2)n1C,14.4%
21,Cc1ccc(C(=O)N/N=C\c2ccc([N+](=O)[O-])o2)cn1,13.2%

row,Compound,inhibition
1,CCCn1c(=N)n(CC(O)c2ccco2)c2ccccc21 (stereo not drawn),1.5%
2,Cc1csc2c(N3CCN(C(=O)Nc4ccccc4)CC3)ncnc12,7.4%
3,CCCCS(=O)(=O)C1CCS(=O)(=O)C1 (stereo not drawn),-31.7%
4,COC(CN(C(=O)CCl)C(C(=O)NC1CCCCC1)c1ccc(C)cc1)OC (stereo not drawn),68.9%
5,COc1ccc(C(=O)NNC(=S)NC(=O)c2ccc(Br)o2)cc1OC,37.6% (active)
6,O=C(Nc1cccnc1)c1cc(-c2ccc(Br)cc2)nc2ccccc12,-14.6%
7,Cc1ccc(NC(=O)Cc2ccccc2)c(C)c1,-29.9%
8,CCC(=O)NCCc1nc2cc(NC(=O)COc3ccccc3)ccc2n1C,-21.6%
9,CCOC(=O)N1CCC(N(CCN(C)C)C(=S)Nc2cccc(Cl)c2)CC1,0.8%
10,C#CC(=O)N(c1ccc(OC)c(OC)c1)C(C(=O)NC1CCCC1)c1cccs1 (stereo not drawn),79.9% (active)
11,Nc1ccc(S(=O)(=O)c2ccc(Cl)cc2)cc1,4%
12,O=S(=O)(c1ccc(S(=O)(=O)n2cnc3ccccc32)cc1)N1CCCCCC1,8.9%
13,O=C(CCl)Nc1cccc(S(=O)(=O)NC2=NCCC2)c1,64.9% (active)
14,Cc1cc(C)c(C#N)c(SCC(=O)c2ccc(Cl)cc2Cl)n1,68.6% (active)
15,CC(Cl)C(=O)N1c2ccccc2CCc2ccccc21 (stereo not drawn),19.8%
16,Cc1cc(C)c(NC(=O)c2ccc3c(c2)C(=O)N(Cc2cccnc2)C3=O)c(C)c1,-0.6%
17,Cc1sc(NC(=O)CCl)c(C(=O)c2ccccc2)c1C,60.9% (active)
18,COc1cc(C(=O)OCC(=O)Nc2ccc(F)cc2F)cc(OC)c1OC,3.5%
19,O=C(Nc1ccc(C(=O)N2CCCC2)cc1)c1ccc(F)cc1Cl,-14%
20,CCCCN1C=CC(=C2N=c3cccc([N+](=O)[O-])c3=N2)C=C1,35.9%
21,O=[N+]([O-])c1ccc(-c2cnc3ccccc3n2)cc1,-42.9%
